Test results from PubChem BioAssay (NCI).
The panel holds about 83,000 compounds, 20% with a hit somewhere; the sample as a whole holds those more often.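 Growth was measured after 48 h exposure to one concentration of compound in 96-well plates. Values under 10 count as active.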 Values without a mark were called inactive. Activity calls are given as the source filed them.

What follows are compounds tested on A549/ATCC NSCLC (assay: NCI-60 one-dose screen, 48 h (100 = growth as untreated, 0 = no growth, -100 = all killed)). Details: 10 µM unless noted.

| SMILES | growth |
| --- | --- |
| COc1ccc2cc(C(C)C(=O)Nc3ccc(S(=O)(=O)Nc4cc(C)on4)cc3)ccc2c1 (stereo unspecified) | 86.2% |
| CN1CCN(Cc2ccc(NC(=O)c3ccc(C#Cc4c(N)ncc5ccc(F)cc45)cc3)cc2C(F)(F)F)CC1 | -49.1% (active) |
| CSC1=Nc2c(c(C)c(-c3ccccc3)n2CCCCl)C2=NC(=O)CN12 | 74.1% |
| Cc1ncc(C(=O)Nc2ccc(CN3CCN(C)CC3)c(C(F)(F)F)c2)cc1C#Cc1cnc(NC2CC2)c2ncccc12 | -91.5% (active) |
| Oc1ccc([S+](c2ccc(O)cc2)c2ccc(O)cc2)cc1 | 98.7% |
| Oc1ccc2ccccc2c1/C=N\Nc1ccccn1 | 8.68% (active) |
| CCCNC(=O)Oc1ccc(/C(=C(/CC)Cc2ccccc2)c2ccc(OCCN(CC)CC)cc2)cc1 | 63.6% |

The compounds below were run on 786-0 renal in the same assay as above. Details: 10 µM unless noted.

| SMILES | growth |
| --- | --- |
| Cc1cc(CSc2ccc(Cl)cc2)ccc1N | 69.8% |
| CC(=O)C(CO)C(=O)Nc1ccccc1 (stereo unspecified) | 96.8% |
| Cc1nc2ccccc2c(=O)n1-c1cccc(OCc2cn(-c3cccc(O)c3)nn2)c1 | 107% |
| CCCCCCCCCCN1CC2CCCCC2C1 (stereo unspecified) | 86.6% |
| CCCCN(CCC)CCCCCCCCCCN1CCCc2ccccc21 | 88.8% |
| C/C=C(/C)C(=O)OC1C=C(CO)C(=O)C(OC(=O)/C(C)=C\C)C1C(C)C (stereo unspecified) | -88.6% (active) |
| O=C1C(Cl)=C(Nc2ccc(Nc3ccccc3)c(NC3=C(Cl)C(=O)c4ccccc4C3=O)c2)C(=O)c2ccccc21 | 78.3% |
| CN1CCN(Cc2ccc(NC(=O)c3cncc(C#Cc4c(N)ncc5ccc(F)cc45)c3)cc2C(F)(F)F)CC1 | -71.9% (active) |
| COc1cccc(CNC(=O)c2cccc(C3CC(=O)c4c(cc(OC)c(OC)c4OC)O3)c2)c1 (stereo unspecified) | 24.8% |
| COC(=O)C1CC(=O)N(C(=O)Nc2ccc(Cl)cc2Cl)C1 (stereo unspecified) | 92.4% |
| O=C(/C=C\c1ccc(NCc2ccc(C(=O)O)cc2)cc1)CCl | 90.4% |
| CC1(C)NC(=S)NC1=O | 100% |
| Cc1ccc(C(=O)Nc2ccc(CN3CCN(C)CC3)c(C(F)(F)F)c2)cc1C#Cc1cncc2ncccc12 | -70.5% (active) |
| COc1ccc(-c2nc(N)n(C(=S)Nc3ccccc3)n2)cc1 | 105% |
| O=C(O)c1ccc(-c2nn(-c3ccc(C(=O)O)cc3)cc2CNc2ccc(Br)cc2)cc1 | 102% |
| CCS(=O)(=O)N[C@@H]1O[C@H](COC(C)=O)C(OC(C)=O)[C@H](OC(C)=O)C1OC(C)=O (stereo partly specified) | 104% |
| CCC(C)(C)c1ccc(OCCCCCCN2CCN(c3ccc(C)c(Cl)c3)CC2)cc1 | 95.7% |
| Cc1ncc(C(=O)Nc2ccc(CN3CCN(C)CC3)c(C(F)(F)F)c2)cc1C#Cc1c(N)ncc2ccccc12 | -91.8% (active) |
| COc1ccc2cnc(N)c(C#Cc3cc(C(=O)Nc4ccc(CN5CCN(C)CC5)c(C(F)(F)F)c4)cnc3C)c2c1 | -50.3% (active) |
| COc1ccc(-c2nc(SCC(C)C)nc(Nc3ccc(C(=O)O)cc3)c2C#N)cc1 | 106% |
| CCCCCCCCCCCCCCCCC(=O)O.CCCCCCCCCCCCCCCCCC(=O)O.CCCCCCCCCCCCCCCCCC(=O)O.CCCCCCCCCCCCCCCCCC(=O)O.CCCCCCCCCCCCCCCCCC(=O)O.CO[CH-]OC12COC1CC(O)C1(C)C(O)C(OC(C)O)C3=C(C)C(OC(=O)C(O)C([NH-])c4ccccc4)CC(O)(C(OC(=O)c4ccccc4)C21)C3(C)C.[Cu+].[Zn].[Zn].[Zn].[Zn].[Zn] (stereo unspecified) | 41.7% |
| O=C1c2cc([N+](=O)[O-])ccc2-c2cc(Cl)c(NC(=O)C(F)(F)F)cc21 | 108% |
| CCCNC(=O)Oc1ccc(/C(=C(/C)Cc2ccc(OC)cc2)c2ccc(OCCN3CCCCC3)cc2)cc1 | 81.8% |
| CC(=O)CCS(=O)c1ccccc1 (stereo unspecified) | 105% |
| N#CC1=C(N2CCOCC2)NC2c3ccccc3Sc3ccccc3N2C1=N (stereo unspecified) | 104% |
| CC(C)(C)OC(=O)N1C/C(=C\c2ccccc2)C(=O)/C(=C/c2ccccc2)C1 | 81.6% |
| N#Cc1ccc(NC2c3ccccc3CC2O)cc1 (stereo unspecified) | 108% |
| CC([C@H]1CCC2C3CCC4C[C@@H](N)CC[C@]4(C)C3CC[C@@]21C)N(C)C (stereo partly specified) | 71.7% |
| CCN(CC)c1ccc2nc3ccc(N=Nc4ccc(O)cc4)cc3[n+](-c3ccccc3)c2c1 | 88.5% |
